Source: PubChem BioAssay
MITF TRPM1 inh: MITF TRPM1 promoter inhibition in SK-MEL-5 cells; 330,000 compounds, 0.83% hits; AID 488899; SK-MEL-5 TRPM1 promoter luciferase, 24 h; inhibition, % at 12.5 µM;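 active = mean inhibition across replicates of 60% or more, whatever share of single replicates reaches that level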
HIF-2a block: inhibitors of HIF-2a; 786-0 RCC cells HIF-2a reporter, luciferase luminescence, overnight; inhibition, % at 18.8 µM; 360,000 compounds, 0.72% hits;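 active = inhibition of the luminescence signal of 40% or more relative to plate controls, in a single-dose primary screen at 18.75 µM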
Peg3 promoter: reduces Peg3 promoter-driven luciferase expression in HeLa. HeLa PEG-Prom luciferase reporter, luminescence, overnight. inhibition, % at 20 µM. 360,000 compounds, 1.7% hits. AID 588405;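 active = inhibition of at least 50% at 20 µM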
CF NFkB inh: blocks PAF-induced NF-kB reporter in cystic fibrosis cells; KKLEB NF-kB-GFP reporter, GFP fluorescence overnight; 360,000 compounds, 0.86% hits; inhibition, % at 5 µM;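 active = at least 50% inhibition at 5 µM, scaled per plate between neutral and stimulator controls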;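 also: PAF is a Pseudomonas aeruginosa culture filtrate used as stimulus; plate controls were PAF-stimulated DMSO wells for no effect and unstimulated DMSO wells for full effect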
KKLEB cytotox: CF airway cell cytotoxicity counter-screen; KKLEB CF airway cells viability, ATPlite luminescence, overnight; stronger effect = lower value; cells stimulated with P. aeruginosa culture filtrate; activity change (cytotoxicity), % at 5 µM; 360,000 compounds, 0.36% hits; AID 602141;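 active = corrected activity change at or below -50% at 5 µM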
B2AR ag: activates human beta-2 adrenergic receptor causing internalization. P07550. Am2.2-beta2AR cells, FAP receptor internalization, flow cytometry. AID 504454. 340,000 compounds, 0.43% hits. response, % (test concentration not listed);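 active = response above a set limit, near 3 SD of response in nonfluorescent compounds, cut at about 42% in these data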
Target sequence (P07550 whole entry, looked up): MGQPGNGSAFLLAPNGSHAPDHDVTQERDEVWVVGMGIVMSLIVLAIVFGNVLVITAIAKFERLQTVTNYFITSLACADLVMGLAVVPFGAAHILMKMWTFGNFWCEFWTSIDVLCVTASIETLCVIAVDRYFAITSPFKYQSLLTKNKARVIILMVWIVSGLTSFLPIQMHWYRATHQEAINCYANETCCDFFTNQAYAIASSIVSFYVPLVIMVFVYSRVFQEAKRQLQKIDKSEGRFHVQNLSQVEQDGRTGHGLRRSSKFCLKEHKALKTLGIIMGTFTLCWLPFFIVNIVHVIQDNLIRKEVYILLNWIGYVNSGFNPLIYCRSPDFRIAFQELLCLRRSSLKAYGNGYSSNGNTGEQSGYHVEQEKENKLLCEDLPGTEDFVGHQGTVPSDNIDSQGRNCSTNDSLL
* hit, by the source's call; · = no result given. Compounds with a hit are over-represented: about 2.8% of the library has one in this group of screens.

SMILES	MITF TRPM1 inh	HIF-2a block	Peg3 promoter	CF NFkB inh	KKLEB cytotox	B2AR ag
Cc1cc(C2CCCCC2)n(O)c(=O)c1	78*	20	51*	20	-16	19
Cc1ccc(/C=N/Nc2ccc3ccccc3n2)o1	25	8	-21	-38	-10	7
NC1=NC[C@H](c2ccccc2)N1CCCCC1CCCCC1	15	7	100*	5	-26	3
CCOC(=O)/C(C)=N/NC(=O)c1ccc([N+](=O)[O-])cc1	-13	16	4	1	8	6
O=C(O)CSc1nnc(NC(=O)c2ccc3c(c2)OCO3)s1	20	41*	39	8	-19	-5
O=C(CCS(=O)(=O)c1ccccc1)Nc1nc2ccc(F)cc2s1	14	-42	61*	46	-26	-3
C#CCOCCOCCOCCNc1nc(N2CCN(C(=O)CCCCCCCCCCNC(=O)Cn3cc(C[C@@H](C)O)nn3)CC2)nc(N2CCN(C(=O)CCCCCCCCCCNC(=O)[C@@H](CCSC)n3cc(CCO)nn3)CC2)n1	79*	-4	-70	15	-10	24
Cc1ccc(-c2nc3ccccc3n2C(C)C(=O)NC(C)(C)C)cc1 (stereo unspecified)	·	-36	·	·	·	·
CNc1nc(N/N=C/c2cc3c(cc2[N+](=O)[O-])OCO3)nc(Nc2ccccc2)n1	36	-28	86*	2	-4	7
O=C1/C(=C\c2cc(Br)cc(Br)c2O)SC(=S)N1Cc1ccccc1	1	2	73*	26	-45	-52
O=[N+]([O-])c1cccc(/C=C2\CCc3cnn(C4CCS(=O)(=O)C4)c32)c1 (stereo unspecified)	·	0	23	-18	-3	·
C=CCNc1nc(-c2ccccn2)nnc1-c1ccccc1	78*	7	35	28	-31	-16
CN[C@@H]1CC[C@H](c2ccc(Cl)c(Cl)c2)c2ccccc21	1	-8	91*	13	·	20
CC(=O)Nc1cncc(-c2cccc(N(C)C)c2)n1	·	-63	-39	5	-5	·
CN1CCc2c(sc(NC(=O)c3ccc4ccccc4c3)c2C(N)=O)C1	-111	-167	-23	-36	-10	-33
Cc1ccccc1N1C(=O)C2C3C=CC(C2C1=O)N(C)C3=O (stereo unspecified)	-11	8	10	-6	-3	-9
O=C(NC1CCCCC1)C(c1ccccc1F)n1c(=O)c(-c2cc3ccccc3[nH]2)nc2ccccc21 (stereo unspecified)	·	-15	·	·	·	·
CC(OC(=O)/C=C/c1ccco1)C(=O)NC1CCCCC1 (stereo unspecified)	·	13	-2	1	2	·
CN(C)CCCn1c2c3ccccc3ccc2c2oc(=O)c3ccccc3c21	80*	-94	97*	-132	16	43*
Cc1ccccc1S(=O)(=O)N1C[C@@H]2C(C(=O)C[C@@H]3C(=O)N(C)C(=O)[C@@H]32)[C@@H]1c1ccc(Cl)cc1 (stereo partly specified)	·	8	·	·	·	·
O=C1N=c2ccccc2=C1c1sc(=S)n(Cc2ccccc2Cl)c1O	24	17	83*	-1	5	-10
COc1cc(/C=C2\CC/C(=C\c3cc(OC)c(OC)c(OC)c3)C2=O)cc(OC)c1OC	21	20	-11	-30	-4	8
O=C1c2cccc([N+](=O)[O-])c2C(=O)N1C1CCCCC1	-5	6	0	7	-14	-6
CCc1ccc(/C=C2\SC(=S)N(CCCC(=O)N3CCN(C)CC3)C2=O)cc1	·	38	25	22	-15	·
CN(C)CCCN(C(=O)COc1ccc(Cl)cc1)c1nc2cc3c(cc2s1)OCO3	19	0	64*	-14	-11	7
SMILES	MITF TRPM1 inh	HIF-2a block	Peg3 promoter	CF NFkB inh	KKLEB cytotox	B2AR ag
CC1=C(C(=O)N(C)C)CC(CC(=O)NC2CC2)C(=O)N1Cc1ccc(C(C)(C)C)cc1 (stereo unspecified)	·	2	-12	3	2	·
CCCCNC(=O)C1C(c2ccc(C(F)(F)F)cc2)=Nc2ccccc2N1C(=O)c1ccc2nc(C)[nH]c2c1 (stereo unspecified)	·	-118	·	·	·	·
COc1ccc(C(=O)Nn2c(SCC(=O)NCc3ccccc3)nc3ccccc3c2=O)cc1	-8	-2	-14	0	-3	-2
COc1ccc(NC(=O)c2cc(C3CCCCN3C(=O)c3ccccc3)on2)c(C)c1 (stereo unspecified)	·	16	22	-23	-2	·
CCN1C(=O)CS/C1=N\S(=O)(=O)c1ccc(Cl)cc1	-9	6	-14	6	-10	0
CCC(=O)OCC(=O)[C@@]1(OC(=O)CC)[C@@H](C)C[C@H]2[C@@H]3CCC4=CC(=O)C=C[C@]4(C)[C@@]3(Cl)[C@@H](O)C[C@@]21C	-7	22	-7	67*	30	9
COc1cc2oc(=O)cc(CN3CCCCCCC3)c2cc1Cl	·	-3	-2	-35	3	·
C#CCOCCOCCOCCNc1nc(N2CCN(C(=O)CCCCCCCCCCNC(=O)[C@@H](CCC(=O)O)n3cc(CCCCCN)nn3)CC2)nc(N2CCN(C(=O)CCCCCCCCCCNC(=O)[C@H](CCCCN)n3cc(C[C@@H](C)CC)nn3)CC2)n1	36	3	-20	1	-4	17
Oc1ccccc1N=N/C(=N/Nc1ccccc1O)c1ccccc1	-3	13	0	-4	10	3
CCC(c1nc2ccccc2[nH]1)n1c(=O)c(-c2cccnc2)nc2ccccc21 (stereo unspecified)	·	2	·	·	·	·
O=C(c1ccccc1)C1CC=CCC1C(=O)c1ccccc1 (stereo unspecified)	5	-4	24	20	-20	44*
C/C(=N\NC(=O)c1cc(C)nc2ccccc12)c1ccccn1	89*	-8	46	-58	11	9
O=c1c2ccccc2ncn1-c1ccccc1C(F)(F)F	1	7	14	12	-8	-4
COc1ccc(NC(=O)C[C@H]2C(=O)N(CCc3ccccc3)C[C@@H]2c2ccc(OC)cc2)cc1	·	-49	-53	3	-12	·
O=C(CCl)N1CCN(S(=O)(=O)c2ccc3ccccc3c2)CC1	23	31	110*	-20	-19	9
O=C1[C@@H]2Cc3c([nH]c4ccccc34)C(c3ccccc3)N2C(=O)CN1C1CCN(Cc2ccccc2)CC1 (stereo partly specified)	-24	31	42	8	-14	41
COC1=CC(=O)c2ccccc2C1=O	102*	29	24	91*	-29	-3
CC(=O)Nc1cccc(NC(=O)CSc2ncc(C(=O)Nc3ccccc3)c(=O)n2C)c1	67*	1	105*	26	3	11
COc1cc2c(c(OC)c1OC)-c1ccc(N(C)CC(OC)OC)c(=O)cc1[C@@H](NC(C)=O)CC2	73*	26	3	42	-10	0
CC1=C(C)CC(C(=O)c2ccccc2)C(C(=O)O)C1 (stereo unspecified)	-2	16	-10	4	16	4
